{
  "source": "PubChem BioAssay (NCI)",
  "note": "This is part of a sample that, as a whole, favours compounds with a hit. Of some 83,000 tested, about 20% had one in any assay.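 Percent growth is the endpoint: 0 to 100 indicates growth inhibition (40 means 60% inhibition), 0 means no net growth, and negative values indicate cell death.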 Activity calls are given as the source filed them. How the source made its calls: active means growth percent below 10; inactive means the rest.",
  "data": [
    {"system": "BT-549 breast", "assay": "NCI-60 one-dose screen, 48 h (100 = growth as untreated, 0 = no growth, -100 = all killed)", "details": "10 µM unless noted", "values": [
      {"smiles": "CCCNc1nc(N(C)O)nc(N(C)O)n1", "growth": "68.5% (inactive)"},
      {"smiles": "Brc1ccc(Cn2nnnc2-c2ccn(-c3ccccc3)n2)cc1", "growth": "76.8% (inactive)"},
      {"smiles": "CC(C)(C)CC(C)(C)c1ccc(OCCOCC[N+](C)(C)CC(=O)[O-])cc1", "growth": "125% (inactive)"},
      {"smiles": "CN(C)c1ccc(N)c2ccccc12", "growth": "80.4% (inactive)"},
      {"smiles": "O=C1c2ccccc2C(=Cc2ccccc2)c2ccccc21", "growth": "-3.95% (active)"},
      {"smiles": "COC(=O)[C@]12CC[C@@H](C)[C@H](C)[C@@H]1C1=CC[C@@H]3[C@@]4(C)C=C(O)C(=O)C(C)=C4CC[C@@]3(C)[C@]1(C)CC2", "growth": "69.1% (inactive)"},
      {"smiles": "Cn1cnc2c1c(=O)n(CCC(=O)Nc1ccc(F)cc1)c(=O)n2C", "growth": "91.1% (inactive)"},
      {"smiles": "COC1=C(Br)C(=O)C(OC)=C(Br)C1=O", "growth": "95.9% (inactive)"},
      {"smiles": "N#C/C(=C\\c1ccc(-c2ccc(F)cc2)o1)c1nc(-c2ccco2)cs1", "growth": "106% (inactive)"},
      {"smiles": "Nc1nc(N)c2nc3c(nc2n1)CCCCCCCCCC3", "growth": "74.5% (inactive)"},
      {"smiles": "COc1ccc(-n2c(/C=C/c3ccc(O)c(OC)c3)cc(/C=C/c3ccc(O)c(OC)c3)nc2=O)cc1", "growth": "30.9% (inactive)"},
      {"smiles": "NC(=O)[C@@H]1CC2CCC1C2", "note": "(stereo partly specified)", "growth": "94.2% (inactive)"},
      {"smiles": "COc1cccc(-c2nn(-c3ccccc3)cc2-c2ccnc(NCCNS(=O)(=O)c3ccc(Cl)cc3)c2)c1", "growth": "41.9% (inactive)"},
      {"smiles": "C=C1C(=O)O[C@H]2[C@H]1CC/C(COC(=O)NCc1cc3ccccc3[nH]1)=C\\CC[C@@]1(C)O[C@@H]21", "growth": "-24.2% (active)"},
      {"smiles": "[B-][N+](CC)(CC)c1ccccc1", "growth": "99.3% (inactive)"},
      {"smiles": "Cc1nn2c(-c3nc4cc(Cl)c(Cl)cc4[nH]3)c(-c3ccc(F)cc3)nc2s1", "growth": "44.2% (inactive)"},
      {"smiles": "O=C1C=C(C(O)c2ccc(O)cc2)C(=O)c2ccccc21", "note": "(stereo unspecified)", "growth": "88.1% (inactive)"},
      {"smiles": "CCCC(=O)N1CCCCC1CC", "note": "(stereo unspecified)", "growth": "100% (inactive)"},
      {"smiles": "Cc1nn(-c2ccc(Cl)cc2)c(=O)n1CCn1cnc2ccccc21", "growth": "97.5% (inactive)"},
      {"smiles": "COC(=O)[C@]12CC[C@@H](C)[C@H](C)[C@@H]1C1=CC[C@@H]3[C@@]4(C)C[C@@H](OC(C)=O)[C@H](O)[C@@](C)(CO)[C@@H]4[C@H](O)C[C@@]3(C)[C@]1(C)CC2", "growth": "-81.5% (active)"},
      {"smiles": "O=C(/C=C\\c1ccc2c(c1)OCO2)/C=C/c1ccc2c(c1)OCO2", "growth": "67.2% (inactive)"},
      {"smiles": "Cn1cc(-c2nc(-c3c[nH]c4ncccc34)cs2)c2ccccc21", "growth": "82.9% (inactive)"},
      {"smiles": "O=C1C=Cc2ncccc2C1=O", "growth": "95.5% (inactive)"},
      {"smiles": "COCCNC1=C(Cl)C(=O)c2ccccc2C1=O", "growth": "98.2% (inactive)"},
      {"smiles": "COc1ccc(O)c(-c2cc(-c3ccc(Cl)cc3)c(C#N)c(=O)[nH]2)c1", "growth": "9.41% (active)"},
      {"smiles": "C/C(=N\\Nc1cc(C)c2cc(C)ccc2n1)c1ccccn1", "growth": "21.2% (inactive)"},
      {"smiles": "COC(=O)C(N)CSC(c1ccccc1)(c1ccccc1)c1ccccc1", "note": "(stereo unspecified)", "growth": "54.6% (inactive)"},
      {"smiles": "CCCCCCCC(=O)SCC/C=C/[C@@H]1CC(=O)NCc2cccc(n2)CN(Cc2ccc3ccccc3c2)CC(=O)N[C@@H](C(C)C)C(=O)O1", "growth": "88.1% (inactive)"},
      {"smiles": "C=C(C)[C@@H]1CC[C@]2(CN)CC[C@]3(C)[C@H](CC[C@@H]4[C@@]5(C)CCC(=O)NC(C)(C)[C@@H]5CC[C@]43C)[C@@H]12", "growth": "80.8% (inactive)"},
      {"smiles": "CC(=O)O[C@@H]1CCN2C(=O)N(C)c3ccccc3[C@@H]2C1", "growth": "108% (inactive)"},
      {"smiles": "Cc1cc(N(CCCNc2ccnc3cc(Cl)ccc23)Cc2ccco2)nc(Cl)n1", "growth": "35.2% (inactive)"},
      {"smiles": "O=S(=O)(NCCNc1cc(-c2cn(-c3ccccc3)nc2-c2cccc(O)c2)ccn1)c1ccc(Cl)cc1", "growth": "50.7% (inactive)"},
      {"smiles": "Cn1c(=O)c2c(nc(N3CCCC3)n2C)n(C)c1=O", "growth": "97% (inactive)"},
      {"smiles": "Cn1cc(-c2csc(-c3cn(CCN)c4ccc(F)cc34)n2)c2cccnc21", "growth": "89.1% (inactive)"},
      {"smiles": "CC1=NN(c2ccc(S(=O)(=O)O)cc2Cl)C(=O)C1", "growth": "116% (inactive)"},
      {"smiles": "CC(CNc1nc(Nc2ccc(Cl)c(Cl)c2)nc(C(Cl)(Cl)Cl)n1)N(C)C", "note": "(stereo unspecified)", "growth": "45.6% (inactive)"},
      {"smiles": "O=C1NC(=Nc2ccc(S(=O)(=O)Nc3nccs3)cc2)S/C1=C\\c1coc2ccccc2c1=O", "growth": "106% (inactive)"},
      {"smiles": "O=C(c1ccccc1)C(CN1CCOCC1)c1ccccc1", "note": "(stereo unspecified)", "growth": "30.2% (inactive)"}
    ]},
    {"system": "MDA-MB-435 melanoma", "assay": "NCI-60 one-dose screen, 48 h (100 = growth as untreated, 0 = no growth, -100 = all killed)", "details": "10 µM unless noted", "values": [
      {"smiles": "CCCNc1nc(N(C)O)nc(N(C)O)n1", "growth": "51.2% (inactive)"},
      {"smiles": "Brc1ccc(Cn2nnnc2-c2ccn(-c3ccccc3)n2)cc1", "growth": "85% (inactive)"},
      {"smiles": "CN(C)c1ccc(N)c2ccccc12", "growth": "-91.3% (active)"},
      {"smiles": "O=C1c2ccccc2C(=Cc2ccccc2)c2ccccc21", "growth": "-56.4% (active)"},
      {"smiles": "COC1=C(Br)C(=O)C(OC)=C(Br)C1=O", "growth": "105% (inactive)"},
      {"smiles": "COc1cccc(-c2nn(-c3ccccc3)cc2-c2ccnc(NCCNS(=O)(=O)c3ccc(Cl)cc3)c2)c1", "growth": "21.8% (inactive)"},
      {"smiles": "Cc1nn(-c2ccc(Cl)cc2)c(=O)n1CCn1cnc2ccccc21", "growth": "100% (inactive)"},
      {"smiles": "O=C(/C=C\\c1ccc2c(c1)OCO2)/C=C/c1ccc2c(c1)OCO2", "growth": "17% (inactive)"},
      {"smiles": "O=C1C=Cc2ncccc2C1=O", "growth": "58.2% (inactive)"},
      {"smiles": "COCCNC1=C(Cl)C(=O)c2ccccc2C1=O", "growth": "24.5% (inactive)"},
      {"smiles": "Cn1cc(-c2csc(-c3cn(CCN)c4ccc(F)cc34)n2)c2cccnc21", "growth": "53.5% (inactive)"},
      {"smiles": "CC1=NN(c2ccc(S(=O)(=O)O)cc2Cl)C(=O)C1", "growth": "107% (inactive)"},
      {"smiles": "CC(CNc1nc(Nc2ccc(Cl)c(Cl)c2)nc(C(Cl)(Cl)Cl)n1)N(C)C", "note": "(stereo unspecified)", "growth": "-47.1% (active)"}
    ]}
  ]
}
